Among the data in PubChem BioAssay (NCI) are growth values, retold here.

This is part of a sample that, as a whole, favours compounds with a hit. Of some 83,000 tested, about 20% had one in any assay.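 Method: cells in 96-well plates; compound added at one concentration; 48 h incubation; percent growth measured; values under 10 scored active.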 Unmarked numbers belong to inactive results. Active and inactive are the calls of the source.

What all share (experiment): NCI-60 one-dose screen, 48 h (100 = growth as untreated, 0 = no growth, -100 = all killed)
What all share (conditions): 10 µM unless noted

Assay [1] concerns DU-145 prostate.
In assay [2] the test system is K-562 leukemia.
The test system of assay [3] is MALME-3M melanoma.
Assay [4] relates to MDA-MB-231 breast.
In assay [5] the test system is RXF 393 renal.
Assay [6] relates to SF-268 CNS.
Assay [7] has as its system SF-539 CNS.
In assay [8] the test system is UACC-257 melanoma.
For assay [9], the system named is M14 melanoma.
Assay [10] relates to HCT-15 colon.
The subject of assay [11] is HT29 colon.
In assay [12] the test system is SNB-75 CNS.
Assay [13] concerns SNB-19 CNS.
Assay [14] concerns U251 CNS.
In assay [15] the test system is PC-3 prostate.
Assay [16] concerns SK-MEL-5 melanoma.
For assay [17], the system named is UACC-62 melanoma.
The test system of assay [18] is LOX IMVI melanoma.
The test system of assay [19] is SK-MEL-28 melanoma.

As for `CCN(CC)CCCNc1cccc2c(C)cc(OC)nc12`, the growth in assay [1] is 114%; in [2], 92.3%; in assay [3], 107%; in [4], 81%; in assay [5], 93.9%; in assay [6] it was 104%. The growth in assay [7] is 88.8%; in [8], 98.9%; in [9] it was 93.2%; in assay [10], 94.9%; in assay [11] it was 87.6%; in assay [12], 76.8%. In addition, the growth in [13] was 94.9%; in assay [14], 94.3%; in assay [15], 75.1%; in assay [16], 91.3%; in assay [17] it was 85.3%; in [18], 105%. For the same compound, in assay [19], the growth was 103%.
Turning to `CCCc1cc2c(cc1CN(Cc1cc3c(cc1CCC)OCO3)C(=N)OCC)OCO2`, the growth in assay [1] is 97.6%; in [2], 63.4%; in [3], 82.8%; in assay [4] it was 77.8%; in [5], 106%; in assay [6] it was 79.2%. Also, the growth in assay [7] is 112%; in assay [8], 83.9%; in [9], 85.9%; in [10] it was 94.8%; in assay [11] it was 52.4%; in assay [12] it was 95.6%. In addition, the growth in [13] is 94%; in [14], 67.3%; in assay [15] it was 59.3%; in [16] it was 88.8%; in assay [17] it was 77.2%; in assay [18] it was 83.6%. The growth in assay [19] is 102%.
As for `CCOC(C)(c1ccc(Cl)cc1)C1CCNCC1` (configuration not stated), the growth in assay [1] was 102%; in assay [2], 65.3%; in [3], 99.9%; in assay [4], 102%; in assay [5], 109%; in [6], 115%. For the same compound, the growth in assay [7] was 88.1%; in assay [8], 78.2%; in assay [9], 86.6%; in assay [10], 94.8%; in assay [11] it was 85.2%; in assay [12], 82.2%. Also, the growth in assay [13] was 101%; in [14], 92.4%; in assay [15], 82.6%; in assay [16], 102%; in [17], 101%; in assay [18], 65.2%. The growth in assay [19] was 109%.
As to `CCc1ccc(-c2ccc(NC3CCCCCC3)nn2)cc1S(N)(=O)=O`, the growth in assay [1] is 114%; in assay [2], 112%; in assay [3], 104%; in assay [4], 109%; in assay [5], 115%; in assay [6] it was 117%. Also, the growth in assay [7] is 98.9%; in assay [8], 100%; in assay [9], 104%; in assay [10], 96.4%; in assay [11] it was 91.3%; in assay [12] it was 97.2%. Also, the growth in assay [13] was 103%; in assay [14], 95.8%; in assay [15], 94.4%; in assay [16], 98.5%; in assay [17], 97.8%; in assay [18], 100%. Moreover, the growth in assay [19] is 105%.
With `COc1ccc(-n2nc(C(=O)NCC(=O)Nc3nc4cc(OC)ccc4s3)c3ccccc3c2=O)cc1`, the growth in [1] is -28.9% (active); in assay [2], 73.9%; in assay [3] it was -13.8% (active); in [4] it was -13.6% (active); in assay [5] it was -38.1% (active); in [6] it was -13.6% (active). The growth in [7] was -93% (active); in assay [8] it was -4.82% (active); in [9], 44.3%; in assay [10], 64.7%; in [11], -24.4% (active); in assay [12], -65.9% (active). Further, the growth is 0.597% (active) in assay [13]; -39.8% (active) in assay [14]; 3.92% (active) in [15]; 48.9% in assay [16]; 31.2% in assay [17]; -32.4% (active) in assay [18]. For the same compound, the growth in assay [19] is 21.1%.
With `CCCC(CCC)NCC(O)c1cc(-c2ccc(C(F)(F)F)cc2)nc(C(F)(F)F)c1` (configuration not stated), the growth in [1] was -26.2% (active); in [2], -51.1% (active); in assay [3] it was -63.7% (active); in assay [4] it was -66.9% (active); in [5], -97% (active); in assay [6] it was -40.5% (active). In addition, the growth was -72.2% (active) in assay [7]; -76.9% (active) in [8]; -74.8% (active) in [9]; -62.4% (active) in [10]; -74% (active) in assay [11]; -3.88% (active) in [12]. The growth in assay [13] was 8.92% (active); in [14] it was -96.6% (active); in [15] it was -47.3% (active); in assay [16], -94% (active); in assay [17], -68.1% (active); in assay [18], -64.2% (active). For the same compound, the growth in assay [19] was -41.9% (active).
Consider `CCc1ccc(Nc2ncnc3c2cnn3-c2cccc(Br)c2)cc1`, for which the growth in assay [1] is 104%; in assay [2], 106%; in assay [3], 99%; in assay [4], 103%; in assay [5], 100%; in assay [6], 98%. In addition, the growth is 102% in assay [7]; 88.6% in assay [8]; 98.6% in assay [9]; 101% in assay [10]; 108% in assay [11]; 78.4% in assay [12]. For the same compound, the growth is 95.3% in [13]; 94.3% in [14]; 94.9% in [15]; 96.6% in assay [16]; 91.7% in [17]; 96.3% in assay [18]. For the same compound, the growth in [19] was 107%.
`CCN(CC)CCCCCCCNc1cc(OC)cc2c(C)ccnc12`: the growth is 102% in [1]; 36.7% in assay [2]; 103% in assay [3]; 54.1% in assay [4]; 91.6% in assay [5]; 91.1% in assay [6]. Also, the growth in assay [7] is 91.3%; in [8], 92.6%; in assay [9], 97.6%; in assay [10], 76.8%; in [11], 52.5%; in [12], 82.9%. The growth in assay [13] was 96.3%; in [14], 86%; in assay [15] it was 51.4%; in assay [16] it was 85.3%; in [17] it was 91.3%; in assay [18], 56.6%. Besides, the growth in assay [19] is 105%.
